Experimental data reported in the supplement of paper PMC11150407.
Structures can show the parent of a compound that is named as a salt. Hit rate of the full screen: of about 2,100 compounds, about 180 (8.6%) showed an effect of 50% or more. The list comes from a sample in which strong results are over-represented; it also holds similar structures and randomly drawn compounds.

system: MOLM1 and UCSD/AML1 (averaged); assay: cell viability relative to DMSO control (POC); higher = less growth inhibition; conditions: 1 µM; 72 h
Method: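 Primary viability screen in the 3q26 EVI1-high AML cell lines MOLM1 and UCSD/AML1 (1.5e3 cells/well, 384-well), compounds at 1 uM for 72 h. ATP CellTiter-Glo read-out given as percent of viable cells over DMSO control (POC), averaged over duplicates. DMSO was the negative control and 5 uM etoposide the positive control. This mapping covers the MicroSource Spectrum and Selleck anticancer libraries (drug names).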

SMILES	cell viability
COc1cccc2c1C(=O)c1c(O)c3c(c(O)c1C2=O)C[C@@](O)(C(=O)CO)C[C@@H]3O[C@H]1C[C@H](N)[C@@H](O)[C@H](C)O1 [Epirubicin Hydrochloride]	1.66%
COc1cccc2c1C(=O)c1c(O)c3c(c(O)c1C2=O)C[C@@](O)(C(C)=O)C[C@@H]3O[C@H]1C[C@H](N)[C@H](O)[C@H](C)O1 [Daunorubicin HCl (Daunomycin HCl)]	1.38%
CC(=O)[C@]1(O)Cc2c(O)c3c(c(O)c2[C@@H](O[C@H]2C[C@H](N)[C@H](O)[C@H](C)O2)C1)C(=O)c1ccccc1C3=O [Idarubicin HCl]	1.49%
COc1cccc2c1C(=O)c1c(O)c3c(c(O)c1C2=O)C[C@@](O)(C(C)=O)C[C@@H]3O[C@H]1C[C@H](N)[C@H](O)[C@H](C)O1	1.85%
COc1cccc2c1C(=O)c1c(O)c3c(c(O)c1C2=O)C[C@@](O)(C(=O)CO)C[C@@H]3O[C@H]1C[C@H](N)[C@H](O)[C@H](C)O1 [Doxorubicin (Adriamycin)]	1.61%
COc1cccc2c1C(=O)c1c(O)c3c(c(O)c1C2=O)C[C@@](O)(C(=O)CO)C[C@@H]3O[C@H]1C[C@H](N)[C@H](O)[C@H](C)O1	1.67%
COc1cccc2c1C(=O)c1c(O)c3c(c(O)c1C2=O)C[C@@](O)(C(=O)CO)C[C@@H]3O[C@H]1C[C@H](N)[C@@H](O)[C@H](C)O1	5.86%
CCCCCCCCCCCC[C@@H](C(=O)O)[C@H](C)C(=O)O	96%
Cc1cc(O)cc(=O)o1	112%
O=C1C=C(O)C(=O)c2ccccc21	92.9%
CC(=O)OCC(=O)[C@@]1(O)CC[C@H]2[C@@H]3C[C@H](C)C4=CC(=O)C=C[C@]4(C)[C@H]3[C@@H](O)C[C@@]21C [6alpha-METHYLPREDNISOLONE ACETATE]	65%
CC(=O)O[C@]1(C)CC[C@@]23C[C@H]1C(C)(C)[C@@H]2CC[C@H]3C	107%
C[C@H]1CC[C@@H](C(C)(C)O)CC2=C1CC[C@@H]2C	94.4%
Oc1ccc2c(c1)OC[C@]1(O)Cc3cc(O)c(O)cc3[C@H]21	105%
COc1cc2ccc(=O)oc2cc1O	94.7%
CC1/C(=N/O)C[C@@H]2C[C@H]1C2(C)C (some centres not stated)	102%
C[n+]1ccccc1C=NO	99.8%
COc1ccc(C2CC(=O)c3ccc(OC)cc3O2)cc1 (configuration not stated)	109%
N#Cc1c(O)c2c(-c3ccc(-c4ccccc4O)cc3)csc2[nH]c1=O	97.3%
COC(=O)[C@H]1[C@H]2C[C@H]3c4[nH]c5cc(OC)ccc5c4CCN3C[C@H]2C[C@@H](OC(=O)c2cc(OC)c(OC)c(OC)c2)[C@@H]1OC	111%
COC1=C[C@@H](C)[C@@H]2C[C@H]3OC(=O)C[C@H]4C(C)=C(OC)C(=O)[C@H]([C@@]2(C)C1=O)[C@@]34C	93.7%

SMILES	cell viability
CC(C)CC(=O)Nc1n[nH]c2c1CN(C(=O)C1CCN(C)CC1)C2(C)C	49.4%
O=c1[nH]cnc2nc[nH]c12	102%
CC1(C)CC[C@]2(C)CC[C@]3(C)C(=CC[C@@H]4[C@@]5(C)CC[C@H](O)C(C)(C)[C@@H]5CC[C@]43C)[C@@H]2C1 [beta-AMYRIN]	91.8%
CC1(C)CNc2cc(NC(=O)c3cccnc3NCc3ccncc3)ccc21 [Motesanib Diphosphate]	86.1%
CCCCC(CC)CN=C(N)N=C(N)NCCCCCCNC(N)=NC(N)=NCC(CC)CCCC (configuration not stated)	7.07%
O=C(O)[C@]1(O)C[C@@H](O)[C@@H](O)[C@H](O)C1	97.5%
C[C@@H]1CN(CC(=O)Nc2ccc3c(c2)Cc2cccc(-c4cc(=O)cc(N5CCOCC5)o4)c2S3)C[C@H](C)O1	88.5%
CCCCCC(=O)Cc1cc(O)cc(O)c1C(=O)Oc1cc(CC(=O)CCCCC)c(C(=O)O)c(OC)c1	87.8%
COc1c(-c2coc3cc4c(cc3c2=O)CC(O)C(C)(C)O4)ccc2c1C=CC(C)(C)O2 (configuration not stated)	82.2%
COc1ccc(CC(=O)c2ccc(O)cc2O)cc1	107%
O.O.O.O.O.O.O.O.O.O.O.O.O.O.O.O.O=S(=O)([O][Al])OC[C@H]1O[C@@](COS(=O)(=O)[O][Al])(O[C@H]2O[C@H](COS(=O)(=O)[O][Al])[C@@H](OS(=O)(=O)[O][Al])[C@H](OS(=O)(=O)[O][Al])[C@H]2OS(=O)(=O)[O][Al])[C@@H](OS(=O)(=O)[O][Al])[C@@H]1OS(=O)(=O)[O][Al]	101%
COC(=O)C[C@H]1C(C)(C)[C@@H](OC(C)=O)[C@@H]2CC3=C4CC(=O)O[C@@H](c5ccoc5)[C@]4(C)CC[C@@H]3[C@@]1(C)C2=O	103%
COC(=O)c1c(C)cc(O)cc1O	98.5%
CCCCCCCCCCCCC[N+](C)(C)Cc1ccccc1	25.7%
Cc1cc(C(C)(C)CC(C)(C)C)ccc1OCCOCC[N+](C)(C)Cc1ccccc1	88.2%
CC(C)(C)CC(C)(C)c1ccc(OCCOCC[N+](C)(C)Cc2ccccc2)cc1	97.1%
Cc1ccc(C(C)C)cc2c(C)ccc1-2	84.7%
COc1ccc(-c2cc(=O)c3c(O)c(OC)c(OC)c(OC)c3o2)cc1OC	80.2%
O=C(CCCCCCC(=O)Nc1ccccc1)NO [Vorinostat (SAHA)]	22%
O=C(Nc1ccccc1)c1ccccc1O	97.1%
O=C(Nc1ccccc1)Nc1ccccc1	87.7%
